Calls of active or inactive are those of the source.
Tests used:
[1] = system: Plasmodium falciparum Sir2 (PF13_0152, Sir2A); experiment: Plasmodium falciparum Sir2A binding compounds – biochemical, small-molecule microarray, 635 nm fluorescence, primary screen (AID 1098); details: fluorescence 635 nm, higher = more signal;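 also: score merges spot fluorescence intensity with its signal-to-noise ratio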
[2] = probe aDKK1 binding to arrayed compounds – biochemical, biotinylated probe, 635/667 nm fluorescence, primary screen (AID 1099); details: small-molecule microarray, higher = more signal;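 also: score merges 667nm spot fluorescence with signal to noise across triplicate slides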
[3] = probe aCHRDL2 binding to arrayed compounds – biochemical, biotinylated probe, 635/667 nm fluorescence, primary screen (AID 1100); details: small-molecule microarray, higher = more signal
[4] = change in splice reporter luminescence, either direction, cell-based, HEK293, spliceosome inhibition project, primary screen (AID 1101); details: HEK293 splicing luciferase reporter, 24 h, higher = more signal, called active from +8 up or from −8 down;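 also: HEK293 cells carrying a splicing-competent luciferase reporter gene; test concentration not given here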
[5] = molecular target: Fibroblast growth factor 10 (Homo sapiens) (UniProt O15520); experiment: compounds binding fibroblast growth factor 10 – biochemical, small-molecule microarray, 635 nm fluorescence, primary screen (AID 1102); details: FGF10 binding, fluorescence 635 nm, higher = more signal
Chain of Fibroblast growth factor 10 (Homo sapiens) (O15520 whole entry, looked up): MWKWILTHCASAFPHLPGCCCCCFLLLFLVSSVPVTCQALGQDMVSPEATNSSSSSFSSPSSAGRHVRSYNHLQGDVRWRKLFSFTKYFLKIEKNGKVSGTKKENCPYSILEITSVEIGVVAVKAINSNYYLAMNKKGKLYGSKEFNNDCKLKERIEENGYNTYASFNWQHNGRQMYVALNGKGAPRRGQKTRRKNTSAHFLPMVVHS

[6] = system: glycogen synthase kinase-3 (GSK3A per assay name; protocol says GSK3B); experiment: compounds binding glycogen synthase kinase-3 – biochemical, small-molecule microarray, 635 nm fluorescence, GSK3A, primary screen (AID 1103); details: fluorescence 635 nm, higher = more signal; also: the record names both GSK3A and GSK3B
[7] = molecular target: Epidermal growth factor receptor (Homo sapiens) (UniProt P00533); experiment: compounds binding epidermal growth factor receptor – biochemical, small-molecule microarray, 635 nm fluorescence, primary screen (AID 1104); details: EGFR binding, higher = more signal;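 also: score merges 667 nm emission intensity with spot signal to noise over triplicate slides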
Chain of Epidermal growth factor receptor (Homo sapiens) (P00533 whole entry, looked up): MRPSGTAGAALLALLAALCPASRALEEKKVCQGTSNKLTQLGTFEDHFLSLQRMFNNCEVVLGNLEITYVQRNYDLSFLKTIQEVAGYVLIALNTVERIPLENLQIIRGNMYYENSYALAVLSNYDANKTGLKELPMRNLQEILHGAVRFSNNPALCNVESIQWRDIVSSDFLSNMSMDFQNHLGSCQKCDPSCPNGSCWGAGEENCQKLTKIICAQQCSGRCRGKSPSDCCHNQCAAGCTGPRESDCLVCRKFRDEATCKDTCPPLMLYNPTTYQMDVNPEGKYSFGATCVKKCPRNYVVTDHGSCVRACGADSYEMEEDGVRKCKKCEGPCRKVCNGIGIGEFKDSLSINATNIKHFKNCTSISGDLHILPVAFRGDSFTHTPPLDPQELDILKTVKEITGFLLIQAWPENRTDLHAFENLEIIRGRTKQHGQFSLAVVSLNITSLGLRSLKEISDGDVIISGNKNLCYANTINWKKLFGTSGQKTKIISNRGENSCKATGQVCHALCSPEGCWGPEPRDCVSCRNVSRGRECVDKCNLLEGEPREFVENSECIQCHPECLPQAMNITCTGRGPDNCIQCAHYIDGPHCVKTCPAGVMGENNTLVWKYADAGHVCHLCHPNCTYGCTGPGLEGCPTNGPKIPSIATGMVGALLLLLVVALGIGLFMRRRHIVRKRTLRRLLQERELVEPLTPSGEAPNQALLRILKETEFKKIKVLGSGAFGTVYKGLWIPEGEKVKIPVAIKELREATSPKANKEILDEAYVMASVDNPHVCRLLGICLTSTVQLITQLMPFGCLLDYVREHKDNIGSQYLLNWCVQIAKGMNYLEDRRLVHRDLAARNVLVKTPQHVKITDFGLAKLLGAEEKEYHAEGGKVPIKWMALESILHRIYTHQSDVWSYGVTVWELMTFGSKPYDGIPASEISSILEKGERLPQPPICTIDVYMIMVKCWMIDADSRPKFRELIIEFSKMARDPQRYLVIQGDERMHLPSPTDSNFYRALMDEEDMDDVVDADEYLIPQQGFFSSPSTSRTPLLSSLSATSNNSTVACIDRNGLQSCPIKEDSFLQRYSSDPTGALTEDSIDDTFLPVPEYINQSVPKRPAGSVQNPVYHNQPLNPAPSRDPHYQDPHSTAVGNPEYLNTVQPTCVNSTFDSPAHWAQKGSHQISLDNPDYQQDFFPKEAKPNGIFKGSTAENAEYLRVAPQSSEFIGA

[8] = molecular target: Follistatin-related protein 3 (Homo sapiens) (UniProt O95633); experiment: compounds binding follistatin-related protein 3 – biochemical, small-molecule microarray, 635 nm fluorescence, primary screen (AID 1105); details: FSTL3 binding, higher = more signal;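 also: score merges emission near 667 nm and signal to noise per printed spot across three slides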
Chain of Follistatin-related protein 3 (Homo sapiens) (O95633 whole entry, looked up): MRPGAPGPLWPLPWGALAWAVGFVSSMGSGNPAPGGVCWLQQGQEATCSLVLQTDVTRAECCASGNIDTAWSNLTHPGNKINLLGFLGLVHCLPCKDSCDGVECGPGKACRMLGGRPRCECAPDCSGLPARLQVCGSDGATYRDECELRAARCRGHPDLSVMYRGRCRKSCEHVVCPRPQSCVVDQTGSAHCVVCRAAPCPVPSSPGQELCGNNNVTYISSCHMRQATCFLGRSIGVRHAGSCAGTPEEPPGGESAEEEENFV

[9] = molecular target: Dickkopf-related protein 1 (Homo sapiens) (UniProt O94907); experiment: small molecules binding DKK1 protein – biochemical, small-molecule microarray, 635 nm fluorescence scan, primary screen (AID 1106); details: higher = more signal;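 also: score merges emission near 667 nm with signal to noise over three replicate slides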
Chain of Dickkopf-related protein 1 (Homo sapiens) (O94907 whole entry, looked up): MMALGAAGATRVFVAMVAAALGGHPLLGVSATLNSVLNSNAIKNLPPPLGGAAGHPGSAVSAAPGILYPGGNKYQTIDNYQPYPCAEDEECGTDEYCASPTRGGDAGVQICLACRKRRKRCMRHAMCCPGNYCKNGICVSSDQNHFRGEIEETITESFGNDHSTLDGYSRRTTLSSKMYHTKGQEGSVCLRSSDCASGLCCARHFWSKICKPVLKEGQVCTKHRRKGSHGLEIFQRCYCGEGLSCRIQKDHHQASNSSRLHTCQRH

[10] = system: Inhibin beta A chain (activin A); experiment: small molecules binding activin A – biochemical, small-molecule microarray, 635 nm fluorescence scan, primary screen (AID 1107); details: INHBA, higher = more signal;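 also: mouse activin A protein probed at 4.33 µg/mL on printed slides; score merges bound-protein fluorescence near 667 nm with spot signal-to-noise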
[11] = system: Human papillomavirus type 1a protein E7 (residues 44-93); experiment: small molecules binding HPV E7 44-93 – biochemical, small-molecule microarray, residues 44-93, 635 nm fluorescence, primary screen (AID 1108); details: fluorescence 635 nm, higher = more signal;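 also: E7 fragment applied at 1 µg/mL in TBST for 1 h at 4 C; score combines spot fluorescence with its signal to noise ratio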
[12] = hepatitis C replication reporter changes, two-sided – Huh7 cells, luciferase reporter, HCV replication inhibitor project, primary screen (AID 1109); details: Huh7 HCV replicon luciferase reporter, 48 h; higher = more signal;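 also: huh7 hepatoma cells harbouring a luciferase neomycin HCV replicon reporter; luciferase luminescence as measure of HCV replicon replication; test concentration not given here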
[13] = molecular target: Left-right determination factor 2 (Homo sapiens) (UniProt O00292); experiment: small molecules binding LEFTY2 protein – biochemical, small-molecule microarray, 635 nm fluorescence scan, primary screen (AID 1110); details: higher = more signal
Chain of Left-right determination factor 2 (Homo sapiens) (O00292 whole entry, looked up): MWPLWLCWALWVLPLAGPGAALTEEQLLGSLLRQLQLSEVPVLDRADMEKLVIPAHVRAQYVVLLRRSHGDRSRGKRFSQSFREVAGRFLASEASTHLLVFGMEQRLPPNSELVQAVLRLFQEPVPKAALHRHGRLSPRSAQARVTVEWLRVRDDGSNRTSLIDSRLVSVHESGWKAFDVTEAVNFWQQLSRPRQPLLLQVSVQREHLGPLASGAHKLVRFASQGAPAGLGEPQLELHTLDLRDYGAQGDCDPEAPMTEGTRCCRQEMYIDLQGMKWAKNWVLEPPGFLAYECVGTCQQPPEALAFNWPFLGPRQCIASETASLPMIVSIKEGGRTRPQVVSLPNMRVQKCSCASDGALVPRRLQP

[14] = molecular target: Calmodulin-1 (Homo sapiens) (UniProt P0DP23); experiment: small molecules binding calmodulin-1 with EGTA – biochemical, small-molecule microarray, Cy5-labelled CALM1, profiling panel (AID 1111); details: Cy5-CALM1 binding fluorescence, higher = more signal;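 also: labelled calmodulin applied in Tris saline Tween buffer holding calcium plus EGTA and DTT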
[15] = molecular target: Calmodulin-1 (Homo sapiens) (UniProt P0DP23); experiment: small molecules binding Ca-loaded calmodulin-1 – biochemical, small-molecule microarray, Cy5-labelled CALM1, plus calcium, artefact control for SMM control-protein annotation, profiling panel (AID 1112); details: Cy5-CALM1 binding fluorescence, higher = more signal;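 also: score merges spot fluorescence with signal to noise from triplicate slides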
[16] = probe aWnt5a binding to arrayed compounds – biochemical, biotinylated probe, 635/667 nm fluorescence, primary screen (AID 1113); details: small-molecule microarray, higher = more signal;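 also: score merges 667 nm fluorescence intensity with signal-to-noise per printed feature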
[17] = probe aShh binding to arrayed compounds – biochemical, biotinylated probe, 635/667 nm fluorescence, primary screen (AID 1114); details: small-molecule microarray, higher = more signal;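 also: probe is biotin-labelled aShh protein from a stem cell growth factor screen; measures binding of labelled protein to compounds printed on the slide; score merges feature fluorescence at 667 nm with signal-to-noise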
[18] = probe aNog binding to arrayed compounds – biochemical, biotinylated probe, 635/667 nm fluorescence, primary screen (AID 1115); details: small-molecule microarray, higher = more signal;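 also: probe is biotinylated aNog protein used at 0.15 µg/mL for 1 h at 4 C; z-score combines 667 nm fluorescence of each spot with its signal to noise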
[19] = molecular target: Torsin-1A-interacting protein 1 (Homo sapiens) (UniProt Q5JTV8); experiment: compound microarray binding of lysate hLAP1 – cell lysate, small-molecule microarray, COS7 lysate, 635/667 nm fluorescence, primary screen (AID 1116); details: 635 nm fluorescence, higher = more signal
Chain of Torsin-1A-interacting protein 1 (Homo sapiens) (Q5JTV8 whole entry, looked up): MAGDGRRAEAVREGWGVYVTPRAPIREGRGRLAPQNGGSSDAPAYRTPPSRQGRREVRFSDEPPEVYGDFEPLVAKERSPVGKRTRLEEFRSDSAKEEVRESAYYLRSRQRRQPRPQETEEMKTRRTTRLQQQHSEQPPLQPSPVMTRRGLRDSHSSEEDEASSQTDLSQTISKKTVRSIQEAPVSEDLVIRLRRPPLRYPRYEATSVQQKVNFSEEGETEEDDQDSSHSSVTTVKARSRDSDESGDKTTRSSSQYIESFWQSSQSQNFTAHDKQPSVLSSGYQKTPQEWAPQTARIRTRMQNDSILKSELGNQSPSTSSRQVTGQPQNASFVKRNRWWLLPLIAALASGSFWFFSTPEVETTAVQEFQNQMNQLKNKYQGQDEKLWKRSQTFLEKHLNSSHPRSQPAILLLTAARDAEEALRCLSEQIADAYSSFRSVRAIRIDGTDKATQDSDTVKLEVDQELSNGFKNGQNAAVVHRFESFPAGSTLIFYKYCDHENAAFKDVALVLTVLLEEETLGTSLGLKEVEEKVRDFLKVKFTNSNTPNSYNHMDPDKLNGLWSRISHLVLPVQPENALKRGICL

[20] = molecular target: Alpha-bungarotoxin (Bungarus multicinctus) (UniProt P60615); experiment: compounds binding labelled alpha-BTX control protein – biochemical, small-molecule microarray, Alexa647 label, 635/667 nm fluorescence, artefact control for SMM control protein annotation, profiling panel (AID 1117); details: alpha-BTX-A647 binding fluorescence, higher = more signal
Chain of Alpha-bungarotoxin (Bungarus multicinctus) (P60615 whole entry, looked up): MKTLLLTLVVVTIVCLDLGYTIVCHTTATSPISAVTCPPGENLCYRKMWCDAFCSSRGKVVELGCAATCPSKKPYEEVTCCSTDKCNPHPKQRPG

CS(=O)(=O)CCOC(=O)C1=CC(c2ccc(CO)cc2)=CC(c2cccs2)N(Cc2cccc(OC(F)(F)F)c2)C=C1C(=O)OCCS(C)(=O)=O (stereo not given)
composite z-score [1]: 0.472
composite z-score [2]: 0.15
composite z-score [3]: 0.211
z-score [4]: -0.164 (inactive)
composite z-score [5]: 1.02
composite z-score [6]: 0.88
composite z-score [7]: 0.084
composite z-score [8]: 0.919
composite z-score [9]: 0.353
composite z-score [10]: 1.33
composite z-score [11]: 0.869
z-score [12]: -2.19
composite z-score [13]: 0.192
composite z-score [14]: 1.75
composite z-score [15]: 0.707
composite z-score [16]: 0.0044
composite z-score [17]: -0.102
composite z-score [18]: -0.475
composite z-score [19]: 0.796
composite z-score [20]: 0.904

O=c1cccc(-c2ccccc2)o1
composite z-score [1]: 0.906
composite z-score [2]: -0.196
composite z-score [3]: -0.186
z-score [4]: 0.92 (inactive)
composite z-score [5]: 0.421
composite z-score [6]: 0.211
composite z-score [7]: -0.648
composite z-score [8]: -0.337
composite z-score [9]: -0.1
composite z-score [10]: 1.4
composite z-score [11]: -0.815
z-score [12]: -0.144
composite z-score [13]: -0.491
composite z-score [14]: -0.604
composite z-score [15]: -0.108
composite z-score [16]: -0.0863
composite z-score [17]: 0.0141
composite z-score [18]: -0.295
composite z-score [19]: -0.0971
composite z-score [20]: -0.0278

O=C1O[C@@H](c2ccccc2)[C@@H](c2ccccc2)N2[C@@H](c3ccc(O)cc3)[C@]3(C(=O)Nc4ccc(C#CCCO)cc43)[C@@H](C(=O)O)[C@H]12
composite z-score [1]: 1.67
composite z-score [2]: 2.56
composite z-score [3]: 1.64
z-score [4]: -0.545 (inactive)
composite z-score [5]: 0.472
composite z-score [6]: -0.2
composite z-score [7]: 0.363
composite z-score [8]: 1.13
composite z-score [9]: -0.107
composite z-score [10]: 1.76
composite z-score [11]: 0.449
z-score [12]: 0.386
composite z-score [13]: -0.233
composite z-score [14]: 2.19
composite z-score [15]: 0.933
composite z-score [16]: 0.485
composite z-score [17]: 0.86
composite z-score [18]: 2.63
composite z-score [19]: 1.66
composite z-score [20]: 2.14

CCOC(=O)C[C@H]1[C@H](OC(=O)c2ccc(C(=O)c3ccccc3)cc2)[C@@H](NC(=O)c2ccc3ccccc3n2)c2cc(OCCCO)ccc2N1C(=O)c1ccc2ccccc2n1
composite z-score [1]: 0.143
composite z-score [2]: 0.492
composite z-score [3]: 0.661
z-score [4]: -0.679 (inactive)
composite z-score [5]: 0.418
composite z-score [6]: 0.232
composite z-score [7]: 0.703
composite z-score [8]: 0.154
composite z-score [9]: 0.0952
composite z-score [10]: 0.41
composite z-score [11]: 1.03
z-score [12]: -0.931
composite z-score [13]: 0.691
composite z-score [14]: 0.338
composite z-score [15]: -0.59
composite z-score [16]: 0.0761
composite z-score [17]: -0.0904
composite z-score [18]: -0.158
composite z-score [19]: 1.92
composite z-score [20]: 0.583

CC(C)NC(=O)[C@@H]1c2ccccc2C(=O)N(C2CCCCC2)[C@H]1c1ccc(CO)cc1
composite z-score [1]: 0.576
composite z-score [2]: 0.678
composite z-score [3]: 0.919
z-score [4]: 0.0672 (inactive)
composite z-score [5]: 0.902
composite z-score [6]: 0.889
composite z-score [7]: 0.101
composite z-score [8]: 0.28
composite z-score [9]: -0.161
composite z-score [10]: 0.445
composite z-score [11]: 1.13
z-score [12]: -1.48
composite z-score [13]: 0.0474
composite z-score [14]: 0.166
composite z-score [15]: 0.808
composite z-score [16]: 0.0279
composite z-score [17]: -0.195
composite z-score [18]: 0.342
composite z-score [19]: 0.416
composite z-score [20]: 1.01

From PubChem BioAssay
